Source: PubChem BioAssay (NCI)
About 83,000 compounds went through this panel and 20% of them were active in at least one assay; those are over-represented in the sample as a whole.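 Cell lines were cultured in 96-well plates, exposed to a single compound concentration, and assessed for percent growth 48 hours later.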 Values without a mark were called inactive. The source made the active and inactive calls. The calls were made as follows: active = growth percent below 10; inactive = the rest.

Key:
Experiment in all cases: NCI-60 one-dose screen, 48 h (100 = growth as untreated, 0 = no growth, -100 = all killed)
Settings in all cases: 10 µM unless noted
[1] = tested on: HCT-15 colon
[2] = tested on: HT29 colon
[3] = tested on: SNB-75 CNS
[4] = tested on: SNB-19 CNS
[5] = tested on: U251 CNS
[6] = tested on: PC-3 prostate
[7] = tested on: SK-MEL-5 melanoma
[8] = tested on: UACC-62 melanoma
[9] = tested on: LOX IMVI melanoma
[10] = tested on: SK-MEL-28 melanoma

| SMILES | growth [1] | growth [2] | growth [3] | growth [4] | growth [5] | growth [6] | growth [7] | growth [8] | growth [9] | growth [10] |
| --- | --- | --- | --- | --- | --- | --- | --- | --- | --- | --- |
| COc1ccc(-c2cc(C(=O)Nc3ccc(C)cc3)nc3[nH]c(=O)sc23)cc1 | 63.8% | 81.4% | 102% | 57.7% | 56.2% | 73.8% | 37.2% | 31.3% | 77.7% | 70% |
| C#C[C@]1(O)CC[C@H]2[C@@H]3CC=C4c5sc(-c6cccc(Br)c6)nc5CC[C@]4(C)[C@H]3CC[C@@]21C | 61.7% | 83.1% | 59% | 84.6% | 70.9% | 57.2% | 99.9% | 89.9% | 71.6% | 54.7% |
| CC(C)(C)c1nn(-c2ccccc2)c2c1C(=O)CSC(c1ccc3c(c1)OCO3)N2 (stereo not given) | 89.9% | 100% | 98.4% | 101% | 107% | 84.4% | 110% | 85.3% | 87% | 109% |
| COc1ccc(/C=C/C(=O)CCC(=O)O)cc1OC | 115% | 101% | 90.5% | 111% | 107% | 111% | 109% | 110% | 99.7% | 112% |
| O=C(CC(=O)c1cccc(Cl)c1)c1cccc(Cl)c1 | 25.9% | 34.7% | 75.3% | 31.3% | 16.7% | 33.3% | 36.8% | 27.2% | 33.2% | 56% |
| O=C(CSc1nc2c(n1Nc1ccccc1)-c1ccccc1SC2)Nc1nccs1 | 87.5% | 102% | 69.7% | 99.4% | 93.8% | 78.8% | 101% | 83.3% | 97.1% | 112% |
| CNC1=C([N+](=O)[O-])C(c2ccccc2O)C(C#N)=C(c2cccs2)O1 (stereo not given) | 88.5% | 105% | 84.2% | 102% | 91.5% | 97.7% | 97% | 89.3% | 87.3% | 93.3% |
| COc1ccc2[nH]cc(C3(c4c[nH]c5ccc(OC)cc45)C(=O)Nc4ccc(F)cc43)c2c1 | 86.6% | 68% | 42.9% | 97.2% | 82.5% | 9.66% (active) | 84.1% | 82.3% | 58.5% | 96.4% |
| O=C(c1ccccc1)C1OC1C(=O)c1ccccc1 (stereo not given) | 13.1% | 10% (active) | 11.1% | 92.9% | 28.1% | 51% | 37.7% | 46.8% | 2.54% (active) | 49.2% |
| Nc1c(C(=O)Nc2ccccc2)sc2nc3c(cc12)C(=O)CCC3 | 27.2% | 4.34% (active) | 12.4% | 36.1% | 25.7% | 21.6% | 25.7% | 44.1% | 51.2% | 58.7% |
| COc1cccc(C2C(C#N)=C(N)Oc3cc4c(cc32)OCO4)c1 (stereo not given) | 16.4% | 8.91% (active) | 8.73% (active) | 39.2% | 23.4% | 27.4% | 4.73% (active) | 33.6% | 23.1% | 43% |
| Clc1cccc(CNc2c3ccccc3nc3ccccc23)c1 | 14% | 8.62% (active) | 68.7% | 26.4% | 22.7% | 23.5% | 66.2% | 52.6% | 1.75% (active) | 66.2% |
| COc1ccc2c(c1)N(Cc1ccc(Cl)cc1)CCC2N1CCCC1=O (stereo not given) | 33.5% | 45.5% | 27.1% | 54.7% | 39.1% | 24% | 24.7% | 42.1% | 30.3% | 63.5% |
| Cc1ccc(Nc2cccc3ccccc23)cc1 | 79.1% | 83.9% | 79.7% | 90.3% | 90.8% | 73.9% | 96.1% | 85.4% | 79.9% | 98.5% |
| Clc1cc(Cl)cc(-c2cnc3nonc3n2)c1 | 64.4% | 92.8% | 99% | 93.4% | 106% | 90.9% | 107% | 83.1% | 95% | 91.5% |
| O=[N+]([O-])c1ccc(N=Nc2c(NNc3ccc([N+](=O)[O-])cn3)cc(S(=O)(=O)O)c3ccccc23)nc1 | 68.7% | 40.8% | 91.9% | 95.6% | 68.7% | 67.7% | 92% | 86.4% | 57.9% | 104% |
| NC(=O)N/N=C\c1ccc([N+](=O)[O-])o1 | 92.5% | 111% | 84.3% | 113% | 93% | 85.2% | 107% | 103% | 91.5% | 106% |
| CCC1=CC2CN(C1)Cc1c([nH]c3ccccc13)[C@@](C(=O)OC)(c1cc3c(cc1OC)N(C)[C@H]1[C@@](O)(C(=O)OC)[C@H](OC(C)=O)[C@]4(CC)C=CCN5CC[C@]31[C@@H]54)C2 (stereo not given in full) | 21.5% | 2.55% (active) | -5.65% (active) | 53.6% | 11% | 34.5% | -46.9% (active) | 43.6% | 20% | 62.1% |
| CN(C)c1nc(-c2ccco2)n2nc(-c3ccc(Cl)cc3)cc2n1 | 92.7% | 58.6% | 20.9% | 77.9% | 59.5% | 64.7% | 81.2% | 87% | 50.5% | 94.8% |
| COc1ccc(Oc2nc(Nc3ccc(N4CCOCC4)cc3)ncc2NC(=O)Nc2cccc(OC)c2)cc1 | 84% | 54.2% | 80.1% | 72% | 48.8% | 48.4% | 22.5% | 46.8% | 76.7% | 61.4% |

| SMILES | growth [1] | growth [2] | growth [3] | growth [4] | growth [5] | growth [6] | growth [7] | growth [8] | growth [9] | growth [10] |
| --- | --- | --- | --- | --- | --- | --- | --- | --- | --- | --- |
| CCOC(=O)Nc1ccc2nc(N3CCCCCC3)sc2c1 | 24.7% | 6.49% (active) | -8.82% (active) | 33.6% | 22.8% | 25% | 11.5% | 26% | 44.4% | 42.6% |
| COc1ccc2nc3ccccc3c(NCc3ccc(C)cc3)c2c1 | 11.4% | 1.23% (active) | 46.6% | 29.2% | 15.3% | 11.4% | 34.4% | 55.7% | -6.01% (active) | 66.4% |
| CC(=O)Cc1ccccn1 | 98.6% | 95.9% | 104% | 114% | 93.5% | 94.8% | 105% | 108% | 103% | 106% |
| O=C(NCCN1CCCCC1)n1cc(-c2ccncc2)c(-c2ccc(Cl)c(O)c2)n1 | 86.6% | 95.5% | 78.9% | 101% | 98.5% | 84.6% | 73.2% | 37.9% | 64.7% | 37.5% |
| CO[C@H](C(=O)[C@@H](O)[C@@H](C)O)[C@@H]1Cc2cc3cc(O[C@H]4C[C@@H](O[C@H]5C[C@@H](O)[C@H](O)C(C)O5)[C@H](O)C(C)O4)c(C)c(O)c3c(O)c2C(=O)[C@H]1O[C@H]1C[C@@H](O[C@H]2C[C@@H](O[C@H]3C[C@](C)(O)C(=O)C(C)O3)[C@@H](O)C(C)O2)[C@H](O)C(C)O1 (stereo not given in full) | 20.2% | -13.9% (active) | -65.5% (active) | 10.8% | 2.98% (active) | 6.86% (active) | -32.2% (active) | -30.7% (active) | -5.83% (active) | -18.8% (active) |
| Cc1ccc(NC(=O)c2sc3nc4c(cc3c2N)C(=O)CCC4)cc1Cl | 97.3% | 97.5% | 110% | 114% | 97.9% | 104% | 102% | 108% | 99.2% | 108% |
| NNC(=O)CSc1nc2scc(-c3ccccc3)c2c(=O)n1-c1ccccc1 | 101% | 121% | 88.3% | 107% | 103% | 80.5% | 88.4% | 90.2% | 78.7% | 111% |
| ClCc1c(Cl)c(Cl)c(Cl)c(CCl)c1Cl | 4.87% (active) | -78.4% (active) | 89% | 58.7% | -25.4% (active) | 8.08% (active) | 61.3% | 103% | -79% (active) | 88.7% |
| CC(=O)Oc1c(Cl)c(Cl)c(Cl)c(Cl)c1Cl | 95% | 99.9% | 80.1% | 96.3% | 94.7% | 91.1% | 102% | 88% | 93.1% | 104% |
| Cc1nn(-c2cccc(Cl)c2)c(C)c1N=Nc1ccc(Br)cc1 | 94.4% | 74.7% | 91.9% | 97.9% | 92.5% | 80.9% | 97.5% | 81.7% | 101% | 92.3% |
| CCOC(=O)c1cc(C(=O)OCC)c(C)nc1C | 102% | 104% | 99% | 103% | 103% | 98.2% | 107% | 103% | 107% | 112% |
| CN(C)c1ccc(C2(Cl)c3ccccc3N(C)c3ccccc32)cc1 | 64.5% | 12.1% | 71.2% | 45.5% | 1.47% (active) | 7.45% (active) | 79.9% | 35.2% | 27.6% | 52.4% |
| CCCCCCCCCCCCCCCCCC(=O)OCCCCCCCCCCCCC | 108% | 103% | 104% | 113% | 108% | 102% | 114% | 113% | 103% | 125% |
| CC(=O)OC[C@H]1O[C@@H](n2c(=O)cc(N)[nH]c2=O)C(OC(C)=O)[C@@H]1OC(C)=O (stereo not given in full) | 99.7% | 106% | 75.9% | 98.7% | 97.7% | 95.3% | 99.5% | 94.6% | 99.9% | 110% |
| N/N=C(\C(=N\N)c1ccccc1)c1ccccc1 | 104% | 94.7% | 86.4% | 96.6% | 104% | 88.7% | 101% | 90.2% | 97.3% | 105% |
| O=S1(=O)NCCCN1CCNc1nccc(-c2c(-c3cccc(O)c3)nc3sccn23)n1 | 95.5% | 56.2% | 37.9% | 119% | 77.4% | 106% | 74.2% | -6.85% (active) | 20.1% | 24% |
| O=C1C=CN2C(=O)CC=CC2[C@@H]1O (stereo not given in full) | 138% | 110% | 94.1% | 130% | 120% | 94.9% | 109% | 115% | 100% | 110% |
| COc1cc(OC)c(Cl)cc1N | 96.6% | 107% | 101% | 100% | 104% | 88.7% | 112% | 97.8% | 101% | 109% |
| O=C(c1ccc(OCCN2CCCCC2)cc1)c1c(-c2ccc(O)cc2)sc2cc(O)ccc12 | 91.7% | 114% | 53.5% | 86.7% | 64.9% | 81.8% | 71.5% | 92.1% | 78.4% | 88.3% |
| COc1ccc(-c2cnnn2-c2nonc2-n2cccc2)cc1 | 21.4% | 8.25% (active) | -15.9% (active) | 37.6% | 22.1% | 28.8% | 31.9% | 24.1% | 34.1% | 18.4% |
